This passage reports growth inhibition results from PubChem BioAssay (NCI).

The nature of assay [1]: NCI Yeast Anticancer Drug Screen. Data for the rad50 strain (AID 155).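 Note: 0% = growth of vehicle-only cultures of the same strain.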 The settings on record: S. cerevisiae rad50 strain growth inhibition; at 50.0 µM; stronger effect = higher value. The procedure, abridged:
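Relative growth inhibition (compound vs vehicle) was measured in yeast with a defined repair-gene alteration.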

Assay [2] is described as follows: NCI Yeast Anticancer Drug Screen. Data for the mec2-1 strain (AID 157). The settings on record: S. cerevisiae mec2-1 strain, at 50.0 µM, stronger effect = higher value. The procedure, abridged:
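Test agents were screened against the mec2-1 yeast strain, with defined DNA repair or cell cycle alteration. Growth was scored as inhibition against vehicle-only controls.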

Assay [3] can be described thus: NCI Yeast Anticancer Drug Screen. Data for the sgs1 mgt1 strain (AID 161).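 Note: 0% = growth of cultures given vehicle only.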 The settings on record: S. cerevisiae sgs1 mgt1 strain, at 50.0 µM, stronger effect = higher value. In a few lines: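 Test agents were incubated with a DNA-repair-mutant yeast strain. Growth was then read and compared against vehicle-treated controls.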
Assay [4] is described as follows: NCI Yeast Anticancer Drug Screen. Data for the cln2 rad14 strain (AID 165).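 Note: 0% = growth equal to vehicle treated cultures.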 The settings on record: S. cerevisiae cln2 rad14 strain, at 50.0 µM, stronger effect = higher value. In a few lines: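 Growth of compound-exposed yeast (cln2 rad14 genotype) measured and expressed as inhibition relative to vehicle.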
The nature of assay [5]: NCI Yeast Anticancer Drug Screen. Data for the bub3 strain (AID 167). The conditions noted are these: S. cerevisiae bub3 mutant strain, at 50.0 µM, stronger effect = higher value. In a few lines: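 Screening used yeast with an engineered genetic alteration affecting cell cycle control. Compound-exposed cultures were compared with vehicle cultures, and reduced growth was taken as inhibition.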

Assay [6] in a line: NCI Yeast Anticancer Drug Screen. Data for the mlh1 rad18 strain (AID 175). The settings on record: S. cerevisiae mlh1 rad18 strain growth inhibition; at 50.0 µM; stronger effect = higher value. The procedure, abridged: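 In this whole-cell yeast screen, a strain with altered DNA damage repair is challenged with compound, and its growth is measured against matched vehicle-treated controls.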

This is part of a sample that, as a whole, favours compounds with a hit. Of some 79,000 tested, about 15% had one in any assay. A number with no mark means an inactive call. Activity calls are given as the source filed them. Cut-off read from the data, not from the text of the source: active = growth inhibition above about 70%; inactive = the rest.

As to `CNC(=O)CN(CC(N)=O)C(=O)NC`, the growth inhibition in assay [1] was -29.5%; in assay [2] it was -20.3%; in assay [3], -27.6%; in assay [4], 0.65%; in assay [5], -23%; in assay [6], -35%.

Consider `O=C1CC(C(=O)O)CC(=O)CC(C(=O)O)C1` (centres undefined), for which the growth inhibition in assay [1] was -0.7%; in assay [2], -13.2%; in assay [3], -10.6%; in assay [4], -33.4%; in assay [5], 14.9%; in assay [6] it was 18.9%.

Take `O=c1[nH]c(=O)n(C2CC(O)C(CO)O2)cc1/C=C/Br` (centres undefined): the growth inhibition in assay [1] is -17.9%; in assay [2] it was -9.25%; in assay [3], -8.95%; in assay [4], -5.4%; in assay [5], 7.35%; in assay [6] it was -18.1%.

With `CC(=O)n1cc2cc([N+](=O)[O-])ccc2n1`, the growth inhibition in assay [1] was -13.4%; in assay [2], -13.6%; in assay [3], -1.15%; in assay [4] it was -91.8%; in assay [5] it was -1%; in assay [6], -17.1%.

In the case of `COc1cc(C(C#N)NNC(=O)c2ccccc2O)ccc1O` (centres undefined), the growth inhibition in assay [1] is 34.4%; in assay [2] it was 42.8%; in assay [3], 44.7%; in assay [4], 17.6%; in assay [5], 66.2%; in assay [6], 38%.

With `O=C1/C(=C/c2ccco2)SC(=S)N1C1c2ccccc2Oc2ccccc21`, the growth inhibition in assay [1] was 25%; in assay [2], 6.65%; in assay [3], 67.2%; in assay [4], 45.6%; in assay [5], -0.4%; in assay [6], 24.8%.

As to `COc1ccc2[nH]c3c(c(=O)c2c1)CCCC3`, the growth inhibition in assay [1] is -1.15%; in assay [2], -12.9%; in assay [3], 2.85%; in assay [4] it was -6.2%; in assay [5], 5.8%; in assay [6], -12.7%.

On to `COC(=O)c1cncn1C1CC1`, for which the growth inhibition in assay [1] is 8.25%; in assay [2], -7.1%; in assay [3] it was -3.2%; in assay [4], -58.5%; in assay [5] it was -2.95%; in assay [6], -8.2%.

In the case of `CN(CCO)CC(O)Cn1cnc2c(N)ncnc21` (centres undefined), the growth inhibition in assay [1] is -12.5%; in assay [2], -17.8%; in assay [3], -31.5%; in assay [4] it was 10.7%; in assay [5], -19.4%; in assay [6], 19.8%.

Take `CCOC(=O)C(NC(=O)c1ccccc1)(c1ccc(S(=O)(=O)Nc2onc(C)c2C)cc1)C(F)(F)F` (centres undefined): the growth inhibition in assay [1] was 7.3%; in assay [2], -8.9%; in assay [3], -18.9%; in assay [4] it was -12.1%; in assay [5], -10.6%; in assay [6], -4.25%.

For `CC(=O)c1cccc(NC(=O)N(C)C2CCCCC2)c1`, the growth inhibition is 5.65% in assay [1]; 13.7% in assay [2]; -3.65% in assay [3]; -15.6% in assay [4]; -7.45% in assay [5]; -22.1% in assay [6].

On to `O=[N+]([O-])c1ccc(C2SCc3nc4ccccc4n32)cc1` (centres undefined), for which the growth inhibition in assay [1] was 3.4%; in assay [2], -14.2%; in assay [3] it was 49.1%; in assay [4], 15.2%; in assay [5], 23.1%; in assay [6], -2.65%.

For `Clc1ccccc1/C=C/c1ccnnc1`, the growth inhibition was 15.8% in assay [1]; 18.6% in assay [2]; -3.65% in assay [3]; 7% in assay [4]; 1.35% in assay [5]; 12.8% in assay [6].

In the case of `CO/C=C/c1cc2c(cc1Br)OCO2`, the growth inhibition in assay [1] was 10.9%; in assay [2], 5.15%; in assay [3], 25.4%; in assay [4], 0.75%; in assay [5], 11.4%; in assay [6], 12.3%.

In the case of `COC(=O)NN(C(=O)OC)C12CCCCC1N(C(=O)OC)N(C(=O)OC)c1c2ccc2cc(OC)ccc12` (centres undefined), the growth inhibition in assay [1] was 24.4%; in assay [2] it was -0.7%; in assay [3], 7.65%; in assay [4], -14.1%; in assay [5], 4.2%; in assay [6], 10.9%.

With `CC(=O)OC1=CC(=O)N(C(=O)c2ccccc2)C1`, the growth inhibition in assay [1] was -2.8%; in assay [2], -5.95%; in assay [3], -18.6%; in assay [4] it was -12.2%; in assay [5], 3.2%; in assay [6] it was -6.55%.

In the case of `CC1=CCC(CC(=O)O)C1(C)C` (centres undefined), the growth inhibition is 10.2% in assay [1]; 2.05% in assay [2]; -2.85% in assay [3]; 4.3% in assay [4]; 6.55% in assay [5]; -5% in assay [6].

On to `Clc1ccc2nc[nH]c2c1`, for which the growth inhibition in assay [1] was 10.1%; in assay [2] it was 10.1%; in assay [3] it was 4.5%; in assay [4] it was 0.7%; in assay [5], 5.9%; in assay [6], 18.2%.

Take `O=C(CC(=O)c1cccc([N+](=O)[O-])c1)C(=O)Nc1ccccc1`: the growth inhibition was -30.5% in assay [1]; -28.8% in assay [2]; 14.7% in assay [3]; 11.1% in assay [4]; -8.05% in assay [5]; -5.55% in assay [6].

In the case of `CCSC1(SCC)C2(CCCCC2)C(=O)C12CCCCC2`, the growth inhibition in assay [1] was -5.55%; in assay [2] it was 17.1%; in assay [3], 9.1%; in assay [4], -12.1%; in assay [5] it was 13.1%; in assay [6] it was 78.1% (active).

As for `Cc1ccc2ccc(C)nc2c1`, the growth inhibition in assay [1] is 15.8%; in assay [2], -23.7%; in assay [3], -5.85%; in assay [4], 7.15%; in assay [5], 18.2%; in assay [6], -22.9%.

`CCC(=O)Oc1ccccc1C(C)C`: the growth inhibition in assay [1] was 9.8%; in assay [2] it was -14.6%; in assay [3] it was 1.9%; in assay [4] it was 8.55%; in assay [5], -6.25%; in assay [6], 12.2%.

On to `CCOCCC(=O)OCCC(C)OC` (centres undefined), for which the growth inhibition is 4.95% in assay [1]; 11% in assay [2]; 11.2% in assay [3]; -26.4% in assay [4]; -58.1% in assay [5]; -37.2% in assay [6].

As for `COc1coc(/C=C/C(=O)c2ccc(O)c(O)c2)cc1=O`, the growth inhibition was -11.9% in assay [1]; 12.7% in assay [2]; 10.3% in assay [3]; -11.8% in assay [4]; -6.25% in assay [5]; -32.5% in assay [6].

Regarding `O=C(O)CNC(=O)C(Cc1ccccc1)NC(=O)CNC(=O)C(CSC(c1ccccc1)c1ccccc1)NC(=O)C(CSC(c1ccccc1)(c1ccccc1)c1ccccc1)N1C(=O)c2ccccc2C1=O` (centres undefined), the growth inhibition in assay [1] is 1.5%; in assay [2], 14.1%; in assay [3], -3.7%; in assay [4], -17.9%; in assay [5], -7.05%; in assay [6], 11%.

On to `Nc1c2c(cc3c1C(=O)c1ccccc1C3=O)OCO2`, for which the growth inhibition in assay [1] is 47.8%; in assay [2], 20%; in assay [3] it was 29.4%; in assay [4], 16.2%; in assay [5], 22%; in assay [6] it was 39%.

For `CC(=O)Nc1c(F)c(F)c(F)c(F)c1F`, the growth inhibition in assay [1] is 20.1%; in assay [2], 2.2%; in assay [3], -11.7%; in assay [4], -35%; in assay [5], 14.3%; in assay [6], -13.1%.

With `CSc1ccc(NC(=O)Nc2ccc(Cl)cc2[N+](=O)[O-])cc1`, the growth inhibition in assay [1] is -4.55%; in assay [2], 40.5%; in assay [3], 13.6%; in assay [4], -6.05%; in assay [5], 17.9%; in assay [6] it was 20.3%.

For `CCOC(=O)/C=C/c1ccc(F)cc1`, the growth inhibition in assay [1] was 27.6%; in assay [2] it was 2%; in assay [3] it was 18.1%; in assay [4], 11.2%; in assay [5], 20.8%; in assay [6] it was 10.9%.

On to `CCCNC(=S)N/N=C/c1cccc(C)n1`, for which the growth inhibition in assay [1] is -23.3%; in assay [2], -26.1%; in assay [3], 2.15%; in assay [4], 15.2%; in assay [5], 24.2%; in assay [6] it was -12%.

In the case of `CNc1ncnc2c1ncn2C`, the growth inhibition was 20.8% in assay [1]; 24.5% in assay [2]; -7.1% in assay [3]; -17.1% in assay [4]; 1.6% in assay [5]; -2.1% in assay [6].

As to `O=C1c2ccccc2C(=O)N1C1(C(=O)NC2(C(=O)O)CCCC2)CCCC1`, the growth inhibition in assay [1] was -2.5%; in assay [2], -7.8%; in assay [3], -37.8%; in assay [4], 2.6%; in assay [5], -38.1%; in assay [6], -8.6%.

For the molecule `Cc1nc2ccc(S(=O)(=O)Nc3ccc(Cl)cc3)cc2c(=O)n1NC(=O)CNc1ccc(Cl)cc1`, the growth inhibition was 33.3% in assay [1]; 22.4% in assay [2]; 42.2% in assay [3]; 15.6% in assay [4]; 19.9% in assay [5]; 24.2% in assay [6].

`ClCCCCSC1CCCCC1`: the growth inhibition was -5.7% in assay [1]; -9.15% in assay [2]; -5.4% in assay [3]; -3.1% in assay [4]; 0.6% in assay [5]; -25.1% in assay [6].

On to `OC1(C2(O)CCCCC2)CCCCC1`, for which the growth inhibition in assay [1] is -38.2%; in assay [2], 13.4%; in assay [3], 22.1%; in assay [4] it was -32.5%; in assay [5], -11.8%; in assay [6] it was 3.75%.

For `CC/C(C)=N/NS(=O)(=O)c1ccc(C)cc1`, the growth inhibition is 43.9% in assay [1]; 13.2% in assay [2]; 2.3% in assay [3]; 16% in assay [4]; 1.15% in assay [5]; 42.5% in assay [6].

On to `CC1CC=CCC1C1OCCO1` (centres undefined), for which the growth inhibition is 3.95% in assay [1]; 1.6% in assay [2]; 3.45% in assay [3]; 10.2% in assay [4]; 16.4% in assay [5]; -2.7% in assay [6].

As to `O=c1ccnc2c1ccc1[nH]cccc12`, the growth inhibition in assay [1] was 1.35%; in assay [2], 6.25%; in assay [3], -13.9%; in assay [4], 1%; in assay [5] it was 8.6%; in assay [6], 13.3%.

As to `CCCCS(=O)(=O)N1CCCC1`, the growth inhibition is 4.15% in assay [1]; -10.3% in assay [2]; 1.9% in assay [3]; -28.2% in assay [4]; -5% in assay [5]; -5.85% in assay [6].
